# Sampled rows, rich in hits. Any-hit rate of the full collection: about 2.9%.
# B2AR arrestin ag – qHTS assay of beta-arrestin-biased ligands of beta2-adrenergic receptor: NCGC Sytravon Library Screen; Beta-2 adrenergic receptor (Homo sapiens), P07550; HTLA Tango cells, beta-arrestin recruitment, luciferase luminescence, 18 h; Potency, µM (highest dose often 46.1 µM), usual class: activators; 44,000 tested, under 10 active; AID 1347077, 2019;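 further: potency means the concentration at half of the fitted maximal effect; 0% = DMSO and full agonism = EC100 isoproterenol or metaproterenol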
#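 Luminescence read-out: arrestin recruitment to recombinant beta2-AR releases tTA, inducing luciferase. Cells exposed 18 hr at 37 degrees C to up to 46 microM compound; %Activity from corrected signal, concentration-response curves classified by r2, magnitude and efficacy.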
# TSG101-PTAP inh – qHTS Validation Assay for Inhibitors of HIV-1 Budding by Blocking the Interaction of PTAP/TSG101: Sytravon Library Screen; Tumor susceptibility gene 101 protein (Homo sapiens), Q99816; Fluorescence polarization, FITC-PTAP peptide/Tsg101, 20 min; Potency, µM (titrated, usually from 115 µM), hits mostly inhibitors; 44,000 tested, under 10 active; further: potency means the concentration at half of the fitted maximal effect; 0% is about no effect
#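 The Tsg101 binding domain, at 10 uM final, is mixed with compound and a FITC peptide bearing the PTAP motif (50 nM final). After 20 min at r.t., polarization is measured; actives defined by CRC class, efficacy cut-off 60% inhibition.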
# GPR32 ag – qHTS for Agonists of Human Resolvin D1 Receptor DRV1; Probable G-protein coupled receptor 32 (Homo sapiens), O75388; CHO-K1 GPR32 beta-arrestin PathHunter luminescence, 90 min; zero percent set by DMSO-only wells; activation, % at 76.9 µM; 48,000 tested, 2.5% active;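 active means activation of at least 60% and not above a set upper limit, about 1 call in 100 departs from these limits; inconclusive means activation of 40% to 60%, or above that upper limit; inactive means activation under 40%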; further: 0% is about no effect
# Target sequence (O75388 whole entry, looked up): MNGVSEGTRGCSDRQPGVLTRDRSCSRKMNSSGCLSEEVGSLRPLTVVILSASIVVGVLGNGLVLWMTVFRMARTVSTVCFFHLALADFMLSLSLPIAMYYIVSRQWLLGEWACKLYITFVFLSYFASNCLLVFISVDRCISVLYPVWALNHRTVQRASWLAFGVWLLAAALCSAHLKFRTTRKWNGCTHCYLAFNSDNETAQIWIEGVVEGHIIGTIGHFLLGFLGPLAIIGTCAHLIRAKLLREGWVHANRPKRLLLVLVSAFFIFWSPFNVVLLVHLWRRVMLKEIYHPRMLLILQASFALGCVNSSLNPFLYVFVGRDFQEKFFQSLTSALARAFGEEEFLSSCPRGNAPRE
#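 Readings come from a cell-based beta-arrestin complementation format: CHO-K1 GPR32 stable cells (2,500/well) treated 90 min with compounds, then beta-Gal substrate added for 1 h before chemiluminescence imaging.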
# GALC G270D act – A Novel Cell-Based Assay to Identify Small Molecules for B -Galactocerebrosidase. P54803. 145M-Twi-hGALC-G270D cells (Twitcher mouse brain line with human GALC G270D), HMU-beta-Gal fluorescence, 48 h. Potency, µM (doses to about 57.5 µM), actives largely listed as activators. 45,000 tested, 0.1% active. AID 1159614, 2016; further: potency means the concentration at half of the fitted maximal effect; 0% is about no effect; nearly all actives have a fitted effect of over 65% in size
#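 Fluorescence readout: HMU-β-gal cleavage by mutant GALC (0.1 mM final, citrate/phosphate pH 5.2 with 1 mg/mL taurocholate), stopped with carbonate/bicarbonate plus Triton X-100. Cells: murine Twitcher 145M-Twi expressing human G270D GALC; qHTS for activators.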
# Active calls of the source: *; i = inactive; u = inconclusive; x = no result given; ! = not active in a repeat. Unless noted, the call rests on the fitted dose curve; in most records, active means well fitted curve in the direction sought with a large enough effect; inconclusive means small, poorly fitted or top-dose-only effect, or another doubt; inactive means no such curve, though single readings can be large; an effect the other way counts as inactive or inconclusive.
SMILES,B2AR arrestin ag,TSG101-PTAP inh,GPR32 ag,GALC G270D act
COc1ccc(-c2noc(-c3ccc(NCc4ccco4)c([N+](=O)[O-])c3)n2)cc1,i,i,46,i
CCOC(=O)CSc1nc2ccc(NC(=O)c3cccc(F)c3)cc2s1,i,i,73*,i
CC(C)n1c(=N)c(C(=O)NCc2cccnc2)cc2c(=O)n3ccccc3nc21,i,i,-7,4µM*
Nc1c(C(=O)NCc2ccc3c(c2)OCO3)nnn1CC(=O)Nc1ccc(Br)cc1,i,i,61*,i
CCN(CC)c1cc(C)c2cc(NC(=O)c3cccc(F)c3)ccc2n1,i,i,92*,i
CCOc1ccc(CCNC(=O)c2cc3cc4ccc(OC)cc4nc3s2)cc1OCC,i,i,65*,i
O=C(CSc1nc2cc3ccccc3cc2[nH]1)Nc1ccc(F)cc1,i,i,65*,i
CC(C)(C)C(=O)OCc1cc(=O)n2nc(C3CCCCC3)sc2n1,i,i,79*,i
COc1cc(C(C)=O)ccc1OCCCN1CCC(c2noc3cc(F)ccc23)CC1,x,x,71*,i
Cc1ccc(NC(=O)CN2C(=O)COc3ccc(S(=O)(=O)N4CCCCC4)cc32)cc1Cl,i,i,-30,i
COc1cc(C2CC(=O)Nc3cc4c(cc32)OCCO4)cc(Br)c1OC (centres undefined),i,i,-5,i
CC(=O)c1ccc(NS(=O)(=O)c2cccc(S(=O)(=O)c3ccc(Cl)cc3)c2)cc1,i,i,61*,i
CCOc1ccc(NC(=O)c2cc3c(n(-c4ccc(OC)cc4)c2=O)CC(C)(C)CC3=O)cc1,i,i,-6,i
O=C(CN1C(=O)COc2ccc(Cl)cc21)Nc1cccc(F)c1,i,i,-13,i
CC(C)(C)c1ccc(OCCSc2nc(-c3cccs3)nc3cc(=O)[nH]n23)cc1,i,i,68*,x
Cc1ccc2c(c1)c(=O)c1ccccc1n2CCCC(=O)Nc1ccc(C)c(C)c1,i,i,-2,40µM*
CCC1CCc2nc3sc(C(=O)Nc4cccc(C(F)(F)F)c4)c(N)c3cc2C1 (centres undefined),i,i,21,10µM*
Cc1cc2n(n1)CCCN2C(=O)Nc1ccc(Cl)cc1,i,i,108*,i
O=C(Nc1ccc(S(=O)(=O)Nc2ccccc2)cc1)N1CCCC1,u,i,19,i
COc1cccc(OCc2cc(=O)n3c(-c4ccccc4)csc3n2)c1,u,i,121*,i
Cc1ccc(NC(=O)c2ccc3snnc3c2)cc1Cl,i,i,95*,i
CCOc1ccccc1N1CC(c2nc3ccccc3n2CCOc2ccc(OC)cc2)CC1=O (centres undefined),i,i,80*,i
CCC(C)n1c(=N)c(S(=O)(=O)c2ccc(C)cc2)cc2c(=O)n3cc(C)ccc3nc21 (centres undefined),i,i,-10,i
CC(C)C[C@H](NC(=O)CNC(=O)[C@H](Cc1ccc(O)cc1)NC(=O)[C@H](CO)NC(=O)[C@H](Cc1c[nH]c2ccccc12)NC(=O)[C@H](Cc1cnc[nH]1)NC(=O)[C@@H]1CCC(=O)N1)C(=O)N[C@@H](CCCN=C(N)N)C(=O)N1CCC[C@H]1C(=O)NCC(N)=O (stereo in doubt),x,x,13,i
COc1ccc(NC(=O)Nc2cc(-c3cn4cccnc4n3)ccc2C)cc1,i,i,18,i
SMILES,B2AR arrestin ag,TSG101-PTAP inh,GPR32 ag,GALC G270D act
CO[C@@H]1[C@@H](O[C@@H]2O[C@H](C)[C@@H](O[C@H]3C[C@@](C)(O)[C@@H](O)[C@H](C)O3)[C@H](N(C)C)[C@H]2O)[C@@H](CC=O)C[C@@H](C)[C@@H](O[C@@H]2CC[C@H](N(C)C)[C@@H](C)O2)/C=C/C=C/C[C@@H](C)OC(=O)C[C@H]1OC(C)=O,x,x,-10,i
CCc1ccc(NS(=O)(=O)c2ccc3[nH]cc(C(=O)NCCc4ccccc4)c(=O)c3c2)cc1,i,i,-8,i
COc1ccc(CCNS(=O)(=O)c2ccc(F)c(C(=O)Nc3ccc(Cl)cc3)c2)cc1OC,i,i,64*,i
Oc1cccc(-c2c3nc(c(-c4cccc(O)c4)c4ccc([nH]4)c(-c4cccc(O)c4)c4nc(c(-c5cccc(O)c5)c5ccc2[nH]5)CC4)C=C3)c1,x,x,-15,i
CC(=O)c1cc2ccccc2s1,x,x,-4,i
Cc1cccc(C)c1OCC(=O)Nc1nonc1-c1ccc(Br)cc1,i,i,-1,i
COc1cccc2c1cc1c(=O)n(CC(=O)N3CCN(c4ccccc4F)CC3)nc(C)n12,i,i,-5,i
CC(=O)N[C@@H](CCC(N)=O)C(=O)O,x,x,3,i
CC(C)c1ccc(NS(=O)(=O)c2ccc3nc(-c4ccccc4)[nH]c3c2)cc1,i,i,110*,i
CCOC(=O)CSC1=Nc2ccccc2C2=NC(CCC(=O)NCc3ccc(OC)cc3)C(=O)N12 (centres undefined),i,i,-16,i
COc1c(Cl)cc(C(=O)Nc2cccc(-c3nc4ccccc4[nH]3)c2)cc1Cl,i,i,106*,i
O=C(NOCC1CC1)c1ccc(F)c(F)c1Nc1ccc(I)cc1Cl,x,x,46,i
COc1ccccc1OCCSc1nc(-c2ccc(C(C)(C)C)cc2)nc2cc(=O)[nH]n12,i,i,65*,x
C=C(C)C(=O)OCC(O)CO (centres undefined),x,x,-1,i
CCN(CC)C(=O)Cn1c(SCC(=O)Nc2ccc(F)cc2)nc2ccccc21,i,i,17,i
Cc1cc(Nc2cccc(Cl)c2)nc2ccc(NC(=O)c3cccc(N(C)C)c3)cc12,i,i,6,i
Cc1cccc(NC(=O)Nc2ccc(F)cc2)n1,i,i,-11,i
COc1ccc(NC(=O)[C@H]2O[C@@H]3OC(C)(C)O[C@@H]3[C@H]3OC(C)(C)O[C@H]32)c(OC)c1,i,i,97*,i
OC[C@H]1O[C@H](n2cnc3c(N[C@H]4CCC[C@@H]4O)ncnc32)[C@H](O)[C@@H]1O,x,x,5,x
NC(=NCCCCCCN=C(N)/N=C(\N)Nc1ccc(Cl)cc1)/N=C(\N)Nc1ccc(Cl)cc1,x,x,86*,i
COc1ccc(Cl)cc1NC(=O)Cn1nnc(C(=O)NCc2ccc3c(c2)OCO3)c1N,i,i,112*,i
Cc1ccc2nc3c(cc(C(=O)NC4CCCC4)c(=N)n3C(C)C)c(=O)n2c1,i,i,-6,i

# Assay outcomes (PubChem)
